Experimental data as given in PubChem BioAssay (NCI).
Compounds without any hit were thinned out: in the full panel of roughly 83,000, 20% have a hit.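 Percent growth is the endpoint: 0 to 100 indicates growth inhibition (40 means 60% inhibition), 0 means no net growth, and negative values indicate cell death.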 Activity calls are given as the source filed them. The calls were made as follows: active = growth percent below 10; inactive = the rest.

Key:
Assay in all cases: NCI-60 one-dose screen, 48 h (100 = growth as untreated, 0 = no growth, -100 = all killed)
HT29 colon = settings: 10 µM unless noted
SNB-75 CNS = settings: 10 µM unless noted
SNB-19 CNS = settings: 10 µM unless noted
U251 CNS = settings: 10 µM unless noted
PC-3 prostate = settings: 10 µM unless noted
SK-MEL-5 melanoma = settings: 10 µM unless noted
UACC-62 melanoma = settings: 10 µM unless noted
LOX IMVI melanoma = settings: 10 µM unless noted
SK-MEL-28 melanoma = settings: 10 µM
SK-MEL-2 melanoma = settings: 10 µM unless noted

Measured: growth

COc1cc2nc(-c3cccc4cccnc34)nc(NC3CCN(Cc4ccccc4)CC3)c2cc1OC
active: HT29 colon -87.2% | SNB-75 CNS -87.8% | SNB-19 CNS -78.2% | U251 CNS -78.4% | PC-3 prostate -84.4% | SK-MEL-5 melanoma -96.8% | UACC-62 melanoma -82.3% | LOX IMVI melanoma -82.3% | SK-MEL-28 melanoma -76.9%

O=C(N/N=C/c1ccccc1O)C(=O)Nc1ccc(F)cc1
inactive: HT29 colon 40.9% | SNB-75 CNS 85.5% | SNB-19 CNS 53.9% | U251 CNS 33.5% | PC-3 prostate 54.7% | SK-MEL-5 melanoma 55.5% | UACC-62 melanoma 35.1% | LOX IMVI melanoma 27.2% | SK-MEL-28 melanoma 59.4%

CC(=O)O[C@@H]1/C=C/C(=O)N[C@@H](C)CCC/C=C/[C@@H]2CCC[C@H]21
inactive: HT29 colon 110% | SNB-75 CNS 95% | SNB-19 CNS 96.9% | U251 CNS 109% | PC-3 prostate 90.2% | SK-MEL-5 melanoma 101% | UACC-62 melanoma 92.1% | LOX IMVI melanoma 105% | SK-MEL-28 melanoma 129%

NC1(N2SC(S)=C3CCCC=C32)CCCCC1
inactive: HT29 colon 97.1% | SNB-75 CNS 91.7% | SNB-19 CNS 96.9% | U251 CNS 101% | PC-3 prostate 109% | SK-MEL-5 melanoma 104% | UACC-62 melanoma 104% | LOX IMVI melanoma 94.7%

CNCCNc1nc2ccccc2c2c(=O)c3cc(OC)ccc3sc12
inactive: SNB-75 CNS 43.1% | SNB-19 CNS 57.6% | PC-3 prostate 14% | SK-MEL-5 melanoma 76.4% | SK-MEL-28 melanoma 74.6% | SK-MEL-2 melanoma 75.2%
active: HT29 colon -33.3% | U251 CNS -19.6% | UACC-62 melanoma 7.43% | LOX IMVI melanoma -87.8%

Cc1ccccc1CNC(=O)C1CN(c2ccc(Cl)cc2)N(c2ccc(Cl)cc2)C1=O (stereo not given)
inactive: HT29 colon 77% | SNB-75 CNS 88% | SNB-19 CNS 89.5% | U251 CNS 89.7% | PC-3 prostate 72.8% | SK-MEL-5 melanoma 86.2% | UACC-62 melanoma 60.8% | LOX IMVI melanoma 92.9% | SK-MEL-28 melanoma 91%

COc1cc(/C=C2\CCC/C(=C\c3cc(CN4CCOCC4)c(O)c(OC)c3)C2=O)cc(CN2CCOCC2)c1O
active: HT29 colon 3.44% | SNB-75 CNS 4.53%
inactive: SNB-19 CNS 52.8% | U251 CNS 22% | PC-3 prostate 39.9% | SK-MEL-5 melanoma 52.3% | UACC-62 melanoma 40% | LOX IMVI melanoma 13.3% | SK-MEL-28 melanoma 58.7%

Cc1ccc(S(=O)(=O)c2c(COC(=O)c3cccc(C)c3)c(-c3ccccc3)nn2C)cc1
active: HT29 colon -44.5% | U251 CNS -32.4% | LOX IMVI melanoma -22.8% | SK-MEL-28 melanoma -68.4%
inactive: SNB-75 CNS 107% | SNB-19 CNS 24.6% | PC-3 prostate 48.5% | SK-MEL-5 melanoma 77.6% | UACC-62 melanoma 88.7%

O=C1NC(=O)C(=Cc2cn(Cc3cn(Cc4ccc(Cl)cc4Cl)nn3)c3ccccc23)C(=O)N1
inactive: HT29 colon 111% | SNB-75 CNS 75.4% | SNB-19 CNS 88.5% | U251 CNS 91% | PC-3 prostate 89.6% | SK-MEL-5 melanoma 69.5% | UACC-62 melanoma 67.6% | LOX IMVI melanoma 80.1% | SK-MEL-28 melanoma 107%

CCOC(=O)C1(C(=O)OCC)N=C(c2ccccc2)C=C1c1ccccc1
inactive: HT29 colon 76.2% | SNB-75 CNS 81.2% | SNB-19 CNS 95.4% | U251 CNS 83.3% | PC-3 prostate 83.8% | SK-MEL-5 melanoma 90.1% | UACC-62 melanoma 82% | LOX IMVI melanoma 94.9% | SK-MEL-28 melanoma 105%

COc1ccc(C2C3=C(COC3=O)N(CCO)c3cc4c(cc32)CCC4)cc1OC (stereo not given)
active: HT29 colon -3.07% | SNB-75 CNS -28%
inactive: SNB-19 CNS 27.8% | U251 CNS 20% | PC-3 prostate 23.4% | SK-MEL-5 melanoma 28% | UACC-62 melanoma 36.7% | LOX IMVI melanoma 44%

Cc1ccc(C(=O)c2oc3ccc4c(C)cc(=O)oc4c3c2C)cc1
inactive: HT29 colon 14.3% | SNB-75 CNS 67.8% | SNB-19 CNS 41.4% | U251 CNS 18.6% | UACC-62 melanoma 29.4% | LOX IMVI melanoma 33.2% | SK-MEL-28 melanoma 51.4%
active: PC-3 prostate 7.34% | SK-MEL-5 melanoma -56.6%

O=C(O)CCCN1C(=O)C2C3CCC(C3)C2C1=O (stereo not given)
inactive: HT29 colon 100% | SNB-75 CNS 95.8% | SNB-19 CNS 104% | U251 CNS 104% | PC-3 prostate 106% | SK-MEL-5 melanoma 101% | UACC-62 melanoma 97% | LOX IMVI melanoma 103% | SK-MEL-28 melanoma 113% | SK-MEL-2 melanoma 101%

COC(=O)c1c2c(c(C)[n+]([O-])c1C)C(=O)C(NCc1ccc(Br)cc1)=CC2=O
inactive: SNB-75 CNS 84.5% | SNB-19 CNS 19% | PC-3 prostate 27.6% | LOX IMVI melanoma 16.9% | SK-MEL-28 melanoma 65.3%
active: HT29 colon 9.96% | U251 CNS 9.45% | SK-MEL-5 melanoma -93.1% | UACC-62 melanoma -16.2%

FC(F)(F)c1cccc(Nc2nc3ccccc3nc2Nc2cccc(C(F)(F)F)c2)c1
inactive: PC-3 prostate 15.4%
active: HT29 colon -53.7% | SNB-75 CNS -92.3% | SNB-19 CNS 7.81% | U251 CNS -34% | SK-MEL-5 melanoma -95.6% | UACC-62 melanoma -62.6% | LOX IMVI melanoma -79.4% | SK-MEL-28 melanoma -85.5%
